Screens deposited in PubChem by National Center for Advancing Translational Sciences (NCATS).
Compounds with a hit are over-represented: about 10% of the library has one in this group of screens.
BAZ2B block – blocks human BAZ2B; Q9UIF8; AlphaScreen BAZ2B-H3K14Ac peptide displacement; Potency, µM (highest dose often 114 µM), inactives show top-dose activity change, negative = inhibition, hits mostly inhibitors; actives 4.4% (n = 360,000); AID 504333; further: potency means the concentration at half of the fitted maximal effect; on the % scale 0 is the no-effect control and ±100 the full control effect; nearly all actives have a fitted effect of over 60% in size
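Complex of BAZ2B and biotin-H3K14Ac (50 nM apiece) forms over 30 min at RT, then faces library compounds up to 110 uM for another 30 min; AlphaScreen beads added, 20 min dark incubation, luminescence read.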
Six1-Eya2 blk – inhibitors of human Six1/Eya2 interaction; Q15475+O00167; AlphaScreen GST-Six1/His-Eya2 binding, biochemical; hits give low values; activity change, % (test concentration not listed); actives 0.56% (n = 360,000); AID 651725; in the data active means activity change below about -65%; inconclusive means mostly about -30% to -63%; further: on the % scale 0 is the no-effect control and ±100 the full control effect
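AlphaScreen luminescence read after one hour at 37 °C in darkness. Pin-transferred compounds met GST-Six1 and His-Eya2 protein (5X stock 250 nM/500 nM) plus glutathione donor and Ni-chelate acceptor beads (5X, 50 ug/mL).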
JMJD2A Tudor – blocks the human JMJD2A Tudor domain; O75164; AlphaScreen JMJD2A-Tudor / H3K4me3 peptide binding; Potency, µM (top dose mostly 114 µM), for inactives: top-dose activity change, negative = inhibition, actives largely listed as inhibitors; actives 4.4% (n = 390,000); further: potency means the concentration at half of the fitted maximal effect; on the % scale 0 is the no-effect control and ±100 the full control effect; nearly all actives have a fitted effect of over 50% in size
CtBP-E1A inh – CtBP/E1A binding inhibition | AlphaScreen GST-E1A/His-CtBP binding, 1536-well; hits give low values | activity change, % (no concentration beside the values) | actives 0.49% (n = 340,000) | AID 651724; in the data active means activity change below about -65%; inconclusive means mostly about -30% to -63%; further: on the % scale 0 is the no-effect control and ±100 the full control effect
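AlphaScreen with 125 nM GST-E1A and 125 nM His-CtBP (5X stocks) in Tris pH 8.0, 300 mM NaCl, BSA, Tween 20, TCEP. Compounds preincubated 2 h at 37 deg C, then glutathione donor/nickel acceptor beads added for 1 h at 37 deg C in dark.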
G9a block – blocks human histone lysine methyltransferase G9a; G9a H3K9 monomethylation, AlphaScreen, 2 h; Potency, µM (doses to about 102 µM), without a hit: top-dose activity, negative = inhibition, actives largely listed as inhibitors; actives 8.8% (n = 350,000); AID 504332; further: potency means the concentration at half of the fitted maximal effect; on the % scale 0 is the no-effect control and ±100 the full control effect; nearly all actives have a fitted effect of over 75% in size
Target sequence (Q96KQ7 913-1193 limits assumed): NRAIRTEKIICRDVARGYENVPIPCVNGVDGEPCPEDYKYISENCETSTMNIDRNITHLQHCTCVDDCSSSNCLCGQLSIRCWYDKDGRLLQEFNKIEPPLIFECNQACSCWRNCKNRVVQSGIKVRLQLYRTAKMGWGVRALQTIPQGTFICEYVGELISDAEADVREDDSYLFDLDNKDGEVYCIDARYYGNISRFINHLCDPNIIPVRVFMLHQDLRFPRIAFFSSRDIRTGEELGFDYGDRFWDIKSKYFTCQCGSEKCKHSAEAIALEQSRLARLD
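Using a bead-based AlphaScreen, monomethylated H3K9 product from 2 h room-temperature reactions (G9a 20 nM, peptide 500 nM, SAM 20 uM) was detected with 0.5 ug/mL rabbit anti-H3K9me1 antibody.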
HP1b chromo inh – HP1-beta chromodomain-methylated histone interaction inhibition. AlphaScreen HP1-beta / biotin-H3K9me3 peptide binding. Potency, µM (titrated, usually from 114 µM), inactives show top-dose activity change, negative = inhibition, hits mostly inhibitors. actives 0.56% (n = 390,000); further: potency means the concentration at half of the fitted maximal effect; nearly all actives have a fitted effect of over 70% in size
Target sequence (P83916 whole entry, looked up): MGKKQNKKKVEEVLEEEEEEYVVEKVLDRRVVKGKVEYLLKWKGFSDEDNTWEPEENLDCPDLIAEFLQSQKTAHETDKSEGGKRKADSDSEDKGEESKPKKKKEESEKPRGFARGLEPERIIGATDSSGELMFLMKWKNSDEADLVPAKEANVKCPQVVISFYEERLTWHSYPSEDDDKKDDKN
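HP1-beta protein (50 nM final) preincubated 30 min at room temperature with biotinylated H3(1-18)K9me3 peptide (50 nM) in PBS pH 7.4, 0.01% Tween-20, then compound added for 30 min. AlphaScreen streptavidin donor/nickel chelate acceptor beads (10 ug/mL final), 30 min dark, luminescence read.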
* hit, by the source's call; [ ] = remark or other dose. Unless noted, the call rests on the fitted dose curve; in most records, active means well fitted inhibition curve with a large enough effect; inconclusive means small, poorly fitted or top-dose-only effect; inactive means no such curve, though single readings can be large or run the other way.

How did CC(=O)Nc1cccc(NC(=O)CSc2ccc(-c3ccco3)nn2)c1 do in these assays?
BAZ2B block: inconclusive; Six1-Eya2 blk: -13.4; JMJD2A Tudor: inconclusive; CtBP-E1A inh: -10.9; G9a block: 39.8µM*; HP1b chromo inh: 17.0%

How did CC(NC(=O)c1cc2cc(F)ccc2[nH]1)c1ccccc1 (centres undefined) do in these assays?
BAZ2B block: -37.6%; Six1-Eya2 blk: -8.1; JMJD2A Tudor: -26.3%; CtBP-E1A inh: -4.9; G9a block: -5.1%; HP1b chromo inh: 7.5%

Results for Cc1ccc(S(=O)(=O)CNC(=S)c2ccc3ccccc3c2)cc1 ?
BAZ2B block: inconclusive; Six1-Eya2 blk: -1.5; JMJD2A Tudor: inconclusive; CtBP-E1A inh: 8.9; G9a block: 8.91µM*; HP1b chromo inh: -17.8%

What do the screens show for `Nc1ccc(O)c(-c2nc3ccccc3s2)c1`?
BAZ2B block: -28.1%; Six1-Eya2 blk: -18.0; JMJD2A Tudor: -16.2%; CtBP-E1A inh: -10.5; G9a block: 14.1µM*; HP1b chromo inh: -2.2%

What do the screens show for `COC(=O)CSC1=NS(=O)(=O)c2ccccc21`?
BAZ2B block: -20.5%; Six1-Eya2 blk: -3.8; JMJD2A Tudor: 15.8µM*; CtBP-E1A inh: -2.8; G9a block: 1.41µM*; HP1b chromo inh: -17.1%

What do the screens show for `COc1cc2c(cc1OC)C1O[C@](CCCCN3C(=O)c4ccccc4C3=O)(C2)Oc2c1c(=O)oc1ccccc21`?
BAZ2B block: 7.8%[22.9 µM]

Results for C=CCNCCOc1c(C)cc(C)cc1Cl ?
BAZ2B block: 8.0%; Six1-Eya2 blk: 11.2; JMJD2A Tudor: -2.1%[57.1 µM]; CtBP-E1A inh: 5.6; G9a block: -7.9%[59 µM]; HP1b chromo inh: 36.4%

How did CCn1c(-c2ccccc2SC)n[nH]c1=S do in these assays?
BAZ2B block: -15.1%; Six1-Eya2 blk: 0.0; JMJD2A Tudor: inconclusive; CtBP-E1A inh: 17.7; G9a block: 14.1µM*; HP1b chromo inh: 7.1%

How did CCc1ccc(NC(=O)CSc2nnc(Cc3cccn3C)n2-c2ccc(F)cc2)cc1 do in these assays?
BAZ2B block: inconclusive; Six1-Eya2 blk: -12.9; JMJD2A Tudor: inconclusive; CtBP-E1A inh: -5.2; G9a block: inconclusive; HP1b chromo inh: -21.5%

Results for COc1ccc(C2C(C(=O)c3ccco3)=C(O)C(=O)N2CCc2ccccc2)cc1OC (centres undefined) ?
BAZ2B block: -35.2%; Six1-Eya2 blk: 2.2; JMJD2A Tudor: 79.4µM*; CtBP-E1A inh: -0.5; G9a block: 50.1µM*; HP1b chromo inh: -5.6%

What do the screens show for `CC(NC(=O)CSc1nc2sc3c(c2c(=O)n1-c1ccccc1)CCCC3)c1ccccc1` (centres undefined)?
BAZ2B block: 6.2%; Six1-Eya2 blk: -2.0; JMJD2A Tudor: -26.0%; CtBP-E1A inh: 10.9; G9a block: 15.0%[59 µM]; HP1b chromo inh: 11.2%

What do the screens show for `CN(C)CCSc1nnc(-c2ccccc2)o1`?
BAZ2B block: 10.5%; Six1-Eya2 blk: -10.0; JMJD2A Tudor: -0.8%[57.1 µM]; CtBP-E1A inh: 0.0; G9a block: 39.8µM*; HP1b chromo inh: -5.7%

Results for Cc1cc(C)c(S(=O)(=O)NCC(c2ccc(N(C)C)cc2)N2CCOCC2)c(C)c1 (centres undefined) ?
BAZ2B block: 39.8µM*; JMJD2A Tudor: 50.1µM*; G9a block: inconclusive; HP1b chromo inh: inconclusive

What do the screens show for `CN(C)c1ccc(N=Nc2ccccc2C(=O)OCC(=O)N(C)C2CCCCC2)cc1`?
BAZ2B block: 8.91µM*; Six1-Eya2 blk: -23.0; JMJD2A Tudor: inconclusive; CtBP-E1A inh: -18.5; G9a block: 20µM*; HP1b chromo inh: -24.2%

Results for O=C(O)CCc1ccc(-c2cccs2)n1NC(=O)c1ccccc1Br ?
BAZ2B block: inconclusive; Six1-Eya2 blk: -10.4; JMJD2A Tudor: inconclusive; CtBP-E1A inh: -7.4; G9a block: -14.2%[59 µM]; HP1b chromo inh: 11.7%

Results for Cc1ccnc2nc(C(=O)N3CCN(S(=O)(=O)c4ccccc4)CC3)nn12 ?
BAZ2B block: 12.7%; Six1-Eya2 blk: 0.3; JMJD2A Tudor: -11.4%; CtBP-E1A inh: -8.7; G9a block: 31.1%[59 µM]; HP1b chromo inh: 14.5%

What do the screens show for `CCSc1ncccc1C(=O)N[C@@H](CCSC)C(=O)OC`?
BAZ2B block: -2.6%; Six1-Eya2 blk: -12.9; JMJD2A Tudor: -4.9%; CtBP-E1A inh: -15.6; G9a block: -4.2%[59 µM]; HP1b chromo inh: 16.2%

What do the screens show for `CC(=O)c1ccc(NC(=O)CNc2cc(S(=O)(=O)N3CCOCC3)ccc2N2CCCC2)cc1`?
BAZ2B block: -32.7%; Six1-Eya2 blk: -3.5; JMJD2A Tudor: inconclusive; CtBP-E1A inh: -6.0; G9a block: 35.5µM*; HP1b chromo inh: -16.1%

What do the screens show for `COc1ccc(Br)cc1Cn1nnc(C(=O)Nc2cccc(SC)c2)c1N`?
BAZ2B block: -23.4%; JMJD2A Tudor: -15.5%; G9a block: -5.8%[59 µM]; HP1b chromo inh: 21.6%

How did Nc1cc(S(=O)(=O)Nc2cc(Cl)ccc2Cl)ccc1N1CCOCC1 do in these assays?
BAZ2B block: -33.9%; Six1-Eya2 blk: 3.1; JMJD2A Tudor: inconclusive; CtBP-E1A inh: -3.5; G9a block: 11.2µM*; HP1b chromo inh: inconclusive

Results for Cc1cccc(-n2c(SCC(N)=O)nnc2-c2ccccn2)c1C ?
BAZ2B block: 17.8µM*; Six1-Eya2 blk: -29.6; JMJD2A Tudor: 79.4µM*; CtBP-E1A inh: -19.0; G9a block: -37.1%; HP1b chromo inh: 12.8%

What do the screens show for `CC(/C=C/c1ccco1)=N/NC(=O)OC(C)(C)C`?
BAZ2B block: -4.9%; Six1-Eya2 blk: -0.7; JMJD2A Tudor: -8.3%; CtBP-E1A inh: 4.7; G9a block: 70.8µM*; HP1b chromo inh: 23.1%

Results for C=CCOc1c(Br)cc(CNc2ccc(NC(=O)C(C)C)c(OC)c2)cc1OCC ?
BAZ2B block: 21.6%; Six1-Eya2 blk: -2.7; JMJD2A Tudor: inconclusive; CtBP-E1A inh: 4.1; G9a block: 6.31µM*; HP1b chromo inh: -2.2%

How did Cc1ccc(NC(=O)CSc2ccc(-c3cccs3)nn2)cc1Cl do in these assays?
BAZ2B block: -35.7%; JMJD2A Tudor: -24.2%; G9a block: -6.3%[59 µM]; HP1b chromo inh: -11.4%
